Screening data as filed in PubChem BioAssay.
TDP1 cell noCPT: qHTS for Inhibitors of human tyrosyl-DNA phosphodiesterase 1 (TDP1): qHTS in cells in absence of CPT | DT40 Tdp1-/- hTDP1 cells, no CPT, ATP luminescence, 48 h | Potency, µM (doses to about 46.2 µM), hits mostly inhibitors | 15% of 420,000 active; further: nearly all actives have a fitted effect of over 55% in size
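Chicken DT40 Tdp1-/- cells stably complemented with human TDP1 were seeded at 400 cells/well with DMSO in place of 20 nM camptothecin. After compound pinning, cells grew at least 48 hr at 37 °C; viability read by CellTiter-Glo luminescence.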
DRD3 antagonist: D3 dopamine receptor (human) antagonism. 2.5% of 360,000 active. D3R cells, DiscoveRx beta-arrestin luminescence, antagonist mode; stronger effect = lower value. P35462. max response, negative = inhibition, %; in the data active means max response below about -50%; inconclusive means no clear call, values can overlap the other calls
Target sequence (P35462 whole entry, looked up): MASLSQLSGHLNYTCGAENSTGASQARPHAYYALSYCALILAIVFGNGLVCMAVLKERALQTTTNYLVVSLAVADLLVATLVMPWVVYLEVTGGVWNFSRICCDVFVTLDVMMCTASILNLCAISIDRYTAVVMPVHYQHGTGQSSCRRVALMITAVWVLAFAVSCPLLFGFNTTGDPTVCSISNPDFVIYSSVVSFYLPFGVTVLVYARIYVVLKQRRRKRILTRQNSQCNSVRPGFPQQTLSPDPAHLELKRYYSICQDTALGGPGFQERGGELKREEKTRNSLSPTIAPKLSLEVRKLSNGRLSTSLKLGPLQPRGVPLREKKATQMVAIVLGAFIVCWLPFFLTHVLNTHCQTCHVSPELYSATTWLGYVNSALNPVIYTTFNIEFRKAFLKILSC
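Cells expressing the human receptor were seeded at 1500 cells/well, incubated overnight at 37 degrees C in 5% CO2, then exposed to library compounds with dopamine controls for 90 minutes at 37 degrees C before luminescent detection.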
ClpP mod: qHTS Assay for Activators of ClpP; AID 651965, 2013; 1.9% of 340,000 active; Potency, µM (highest dose often 57.5 µM); purified B. subtilis ClpP, FRET peptide cleavage, 20 min; active means well fitted falling curve with a large enough effect; inconclusive means small, poorly fitted or top-dose-only effect; inactive means no such curve, though single readings can be large or run the other way; further: the source files actives as falling curves though it sought activators and does not explain the sign; nearly all actives have a fitted effect of over 65% in size
Target sequence (P80244 whole entry, looked up): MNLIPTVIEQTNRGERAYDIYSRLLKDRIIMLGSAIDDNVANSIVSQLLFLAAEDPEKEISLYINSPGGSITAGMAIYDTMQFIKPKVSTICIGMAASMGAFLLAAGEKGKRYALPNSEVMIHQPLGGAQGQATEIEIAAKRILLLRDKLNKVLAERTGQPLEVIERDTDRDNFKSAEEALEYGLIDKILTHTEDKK
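FRET quenching reversal measured ClpP activation: 10 microg/mL B. subtilis ClpP at pH 8 with the FRET-FV decapeptide, read at 430 nm after 320 nm excitation. The 20-min minus 0-min signal was scaled between DMSO/no-enzyme wells and ADEP (5.8 microM final).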
TDP1 cell CPT: DT40-hTDP1 cell growth loss with CPT. chicken DT40 Tdp1-/-;hTDP1 cells + 20 nM CPT, ATP luminescence, 48 h. Potency, µM (titrated, usually from 46.2 µM), most hits filed as inhibitors. 12% of 420,000 active. AID 686979; further: nearly all actives have a fitted effect of over 55% in size
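Cell growth measured by CellTiter-Glo luminescence after a minimum 48 h, 37 C compound exposure with 20 nM CPT in Tdp1-knockout DT40 cells stably expressing hTDP1, seeded 400/well; qHTS titration format.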
DRD3 agonist: activates the human D3 dopamine receptor. P35462. 0.58% of 410,000 active. AID 652048. max activation, %. D3R DiscoveRx beta-arrestin cells, luminescence, 90 min; in the data active means max activation above about 30%
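Cells at 1500/well, incubated overnight, then treated with pinned compounds (dopamine as control) for 90 min at 37 degrees C. DiscoveRx reagent added for 30 - 60 minutes at room temperature; luminescence read.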
IL1B secr inh: blocks inflammasome-driven IL-1 beta release | THP-1 LPS/ATP IL-1B secretion, AlphaLISA, 16 h; stronger effect = lower value | 4.7% of 360,000 active | AID 743279 | activity change, % at 57.5 µM; in the data active means activity change below about -50%; inconclusive means mostly about -30% to -49%
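Secreted IL-1B measured by AlphaLISA bead assay after 16 h compound exposure of THP-1 cells; compounds (final up to 57.5 uM) added 1 h before LPS (250 ng/mL) and ATP (1.25 mM) stimulation; lower signal means less secretion.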
A number is an active result; - = inactive; ? = inconclusive; . = not tested or not shown; [ ] = remark or other dose. Rows were chosen to be rich in hits. Some 21% of all compounds tested hit in one or more screens of this group. Unless noted, the call rests on the fitted dose curve; in most records, active means well fitted inhibition curve with a large enough effect; inconclusive means small, poorly fitted or top-dose-only effect; inactive means flat fitted curve, though single readings scatter.

SMILES	TDP1 cell noCPT	DRD3 antagonist	ClpP mod	TDP1 cell CPT	DRD3 agonist	IL1B secr inh
COc1ccc(Cl)c2sc(N3CCN(C(=O)c4ccco4)CC3)nc12	?	-	-	?	-	-
COc1ccc(/C=N/Nc2ncnc3sc(C)c(C)c23)cc1	4.1µM	-	-	2.9µM	-	-
COc1ccc(C(=O)NC(=S)Nc2cc(C)ccn2)cc1[N+](=O)[O-]	?	-	-	16µM	-	-
Cc1ccc(NC(=O)CSc2nnc(-c3cc4occc4n3C)n2-c2ccccc2C)cc1F	16µM	.	-	26µM	-	.
COc1cccc2cc(C(C)N(CCCN3CCOCC3)C(=S)Nc3cc(C)cc(C)c3)oc12 (stereo not drawn)	-	-	.	-	-	-
Cc1cc(C)c(NC(=O)C(=O)NCC(c2cccnc2)N2CCN(Cc3ccccc3)CC2)c(C)c1 (stereo not drawn)	5.8µM	.	-	12µM	-	.
O=c1[nH]nc(N2CCOCC2)c(=O)[nH]1	16.4µM	-	-	?	-	-
Fc1cccc(Cc2c(-c3cccc(Br)c3)nc3ccc(Br)cn23)c1	?	-	-	-	-	-
Cc1ccc(-c2cc(-c3ccc4c(c3)NC(=O)CO4)nc3c2COc2ccccc2-3)cc1	4.1µM	.	-	5.2µM	-	.
COc1ccc2[nH]cc(C=O)c2c1	-	-	-	-	-	-
CN1CCN(C(=O)c2ccccc2NC(=O)c2sc3ccccc3c2Cl)CC1	?	-	-	?	-	-
CN1CCC(OC2c3ccccc3CCc3ccccc32)CC1	?	-99	-	?	-	-
CC(=O)c1ccc(-c2ccc(C(=O)NC3CC(C)(C)NC(C)(C)C3)o2)cc1	?	-	-	-	-	-56
NC(=O)c1oc2ccccc2c1NC(=O)c1ccc([N+](=O)[O-])o1	0.58µM	-	.	0.73µM	-	-91
CCc1cccc(NC(=O)Cn2c3[n+](c4ccc(C(F)(F)F)cc42)CCCCC3)c1	16µM	-	-	?	-	-68
COc1ccc(N=c2scc(-c3ccc(OC)cc3)n2CCO)cc1	9.2µM	?	-	20.6µM	-	?
CC1=C(C(=O)N(C)C)CC(CC(=O)NCCCN(C)C)C(=O)N1Cc1ccc(F)cc1 (stereo not drawn)	-	-	-	-	-	-
CC(=O)c1cccc(S(=O)(=O)N2CCC(C(=O)O)(c3ccccc3)CC2)c1	?	-	.	-	-	-
COc1ccc(CNC(=O)c2cc(=O)c3cc(C)c(C)cc3o2)cc1	-	-	-	-	-	-
CCOc1ccc2[nH]c(=O)c(C(c3nnnn3Cc3ccco3)N3CCCC(C)C3)cc2c1 (stereo not drawn)	-	-	-	?	-	-
O=C(Cn1c(=O)n2nc(-c3cccc(F)c3)nc2c2ccccc21)NCc1ccc(Cl)cc1	-	.	-	-	-	.
CC(C)CCNC(=O)c1c[nH]c2ccc(S(=O)(=O)N3CCC4(CC3)OCCO4)cc2c1=O	?	-	?	?	-	-
O=C(COC(=O)/C=C/c1cccc(F)c1)NC(=O)NC1CCCC1	?	-	-	?	-	-
Cc1ccc(-n2nc(C)c(C(=O)Nc3cccc(C(=O)NC4CC4)c3)n2)c(C)c1	8.2µM	-	-	11.6µM	-	-
CC(C)(C)c1ccc(OCc2nnc(-c3ccccc3)o2)cc1	-	.	-	-	-	.
SMILES	TDP1 cell noCPT	DRD3 antagonist	ClpP mod	TDP1 cell CPT	DRD3 agonist	IL1B secr inh
CCOc1ccc(CNCc2c(C(=O)O)n(Cc3ccccc3C)c3cc(OC)ccc23)cc1OC	1.03µM	.	-	0.651µM	-	.
CN(Cc1cccs1)C(=O)CNC(=O)c1ccco1	-	-	-	-	-	-
COc1cc(OC)c(NC(=O)c2c(C)oc3ncnc(N4CCCCC4)c23)cc1Cl	-	.	-	-	-	.
O=C(CSc1nc(C2CC2)nc2ccccc12)Nc1ccccc1N1CCOCC1	?	-	-	?	-	-76
Cc1ccc(S(=O)(=O)CCC(=O)OCC(=O)N(Cc2ccccc2)C(C)C)cc1	-	-	16µM	-	-	-
CCOC(=O)C1(C)CCCN(C(=O)c2ccc(-c3ccccc3)cc2)C1 (stereo not drawn)	16µM	-	-	?	-	-
COc1cc([N+](=O)[O-])cc(/C=N/N(CCC#N)C(C)=O)c1O	?	-58.8	.	-	-	-
COc1cccc(/C(=N/O)C2CC2c2ccc(Cl)cc2)c1 (stereo not drawn)	-	-	.	-	-	-88
CC(=O)C(=Cc1cccc(C#N)c1)C(=O)c1ccccc1	16µM	-	-	16µM	-	-118
COc1ccc(C(CC(=O)Nc2cc(Cl)c(OC)cc2OC)N2Cc3ccccc3C2=O)cc1 (stereo not drawn)	?	.	-	?	47	.
C=CCS/C(N)=N\N=C\c1c(O)ccc2ccccc12	?	-	-	?	-	-
c1ccc2c(c1)NCC1CCCN21 (stereo not drawn)	16.4µM	-	-	20.6µM	-	-
CC1=NN(c2cccc(C(=O)O)c2)C(=O)/C1=C\C=C\c1ccco1	?	-	-	?	-	-96
COc1ccc(C)cc1S(=O)(=O)N1CCCCCC1	-	-	-	?	-	-
CCCCC(CC)COC(=O)CC(C(=O)OCC(CC)CCCC)S(=O)(=O)O (stereo not drawn)	?	.	.	-	-	.
COc1ccc(NC(=O)C2CCN(c3cnccn3)CC2)cc1OC	-	-	.	-	-	-
Cc1cccc(NC(=S)N2CCN(S(=O)(=O)c3cccc(F)c3)CC2)c1	-	-	.	-	-	-
CCOc1ccc(CNCc2c(C(=O)O)c(C)n(Cc3ccc(F)cc3Cl)c2C)cc1	13µM	.	-	?	-	.
O=C(c1ccc2c(c1)N(Cc1ccc(F)cc1)CCS2)N1CCN(c2ccccc2)CC1	23.1µM	.	-	20.6µM	-	.
